For 94 compounds, inhibition results are on record in PubChem BioAssay AID485275 (NMMLSC, 2010).

The structures appear in SMILES notation. Hit rate of the full screen: of about 330,000 compounds, about 1,400 (0.42%) were called active. The full list was thinned out, with actives kept by preference. A number with no mark means an inactive call.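 The calls were made as follows: active = plate passing quality check with inhibition over a set limit, or well fluorescence over plate mean plus 4 SD; inactive = the rest.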

This test can be described thus: antifungal drug efflux pump blockers, triplex strains – S. cerevisiae, Nile Red, multiplex, primary screen (AID 485275).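 Also: Nile Red retained in pooled yeast measured as flow cytometry median fluorescence; 0% = buffer negative control and 100% = Enniatin B positive control; higher means more Nile Red kept so more efflux inhibition.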 The following applies: S. cerevisiae Candida pump triplex, at 10 µM, stronger effect = higher value.
Take `COc1ccccc1N=C1SC(C)CN1C(=O)C1CCC1` (centres undefined): the inhibition (in general, the change of the read-out against control, counted positive when it falls) was 0.03%.

Regarding `COc1ccccc1C1CCN(c2ccc([N+](=O)[O-])cn2)CC1`, the inhibition was 0.16%.

With `CC(/C=C/c1ccccc1)=N\NC(=O)C1CC1(C)c1ccccc1` (centres undefined), the inhibition is 2.26% (active).

Consider `CCCCN1C(=O)/C(=C2/Sc3ccc(Cl)cc3N2CC)SC1=S`, for which the inhibition was -0.02%.

As to `CCN(CC)CCNC(=O)CCCCCn1c(=O)[nH]c2cc(C(=O)OC)ccc2c1=O`, the inhibition is -0.02%.

On to `CSCCC(NC(=O)COc1ccccc1)C(=O)OCCOc1ccc(Br)cc1` (centres undefined), for which the inhibition is 0.49% (active).

Consider `COc1cc(OC)cc(-c2sc3ccc(OC)cc3c2-c2ccc3cc[nH]c3c2)c1`, for which the inhibition was -0.09%.

Turning to `COc1ccc(Cc2nnc(SCC(=O)Nc3ccc(C)c(C)c3)o2)cc1OC`, the inhibition is -0.04%.

`CCOC(=O)c1c(NC(=O)C2(C)Cc3ccccc3C(=O)O2)sc2c1CCCC2` (centres undefined): the inhibition is 0.15%.

Regarding `Nc1ccc(N=Nc2ccccc2Cl)c(N)n1`, the inhibition is 0.15%.

On to `Clc1cccc(-c2nc3nc4ccccc4nc3n2Cc2ccco2)c1`, for which the inhibition is -0.17%.

For `O=C1CC(NNc2ccccc2)C(=O)N1c1cccc(Cl)c1` (centres undefined), the inhibition was 0.07%.

On to `CC[n+]1cc(C)ccc1/C=C/c1ccc(N(C)C)cc1`, for which the inhibition was 5.98% (active).

Turning to `O=C(NN1C(=O)C2C3C=CC(O3)C2C1=O)c1ccncc1` (centres undefined), the inhibition was 0.07%.

As for `Cc1ccc(N2CCN(c3ccc(C)cc3)C2c2ccccn2)cc1`, the inhibition was 0.22%.

Regarding `CC(=C/c1ccccc1)/C=N/NC(=O)c1cc(C)oc1C`, the inhibition was 0.06%.

In the case of `CCOC(=O)C1(Cc2cccc(OC)c2)CCCN(C(=O)CCSC)C1` (centres undefined), the inhibition was 0.41%.

As to `CC(=O)C1(C)N(O)C(C)(C)C(c2cccs2)=[N+]1[O-]` (centres undefined), the inhibition is -0.09%.

Take `COC(C(=O)Nc1ccc(C(C)=O)cc1)c1ccccc1` (centres undefined): the inhibition is -0.08%.

On to `Cc1c(CCOC(=O)c2cc([N+](=O)[O-])ccc2Cl)sc[n+]1CCCCS(=O)(=O)[O-]`, for which the inhibition was 0.04%.

On to `CCOc1ccc2nc(Cl)c(C3CC(c4ccccc4)=NN3C(=O)c3cccs3)cc2c1` (centres undefined), for which the inhibition is 0.46% (active).

For the compound `CCOC(=O)c1c(NC(=S)NC(=O)c2ccco2)sc2c1CCCC2`, the inhibition is 1.02% (active).

With `Cc1cccc(CCNC(=O)Cn2ncc3c([nH]c4ccc(C)cc43)c2=O)c1`, the inhibition was 0.33%.

With `NNC(=O)CSc1nnc(-c2ccccc2)n1-c1ccccc1`, the inhibition was 0.17%.

As for `COc1ccc(C2=NN(C(=O)c3ccccc3C(=O)O)C(c3ccccc3O)C2)cc1` (centres undefined), the inhibition was -0.05%.

For `COc1ccc(OC)c(-n2nnnc2SCC(=O)Nc2cc(C)ccc2OC)c1`, the inhibition was -0.01%.

`Cc1nc2sc(C(c3ccco3)N3CCC4(CC3)OCCO4)c(O)n2n1` (centres undefined): the inhibition was -0.06%.

Turning to `Cn1c(=O)c2c(nc(N3CCCCCC3)n2CC(O)COc2ccc(Cl)cc2)n(C)c1=O` (centres undefined), the inhibition is 0.11%.

For `CN(CCNC(=O)c1cc2c(-c3ccccc3F)nn(C)c2s1)C1CCCCC1`, the inhibition was 0%.

On to `O=C(CCC1CCCN(C(=O)Cc2ccc(F)cc2)C1)N1CCN(c2ccccn2)CC1` (centres undefined), for which the inhibition was -0.13%.

On to `CCOC(=O)C1CCN(C(c2cc3cc(C)cc(C)c3[nH]c2=O)c2nnnn2C2CCCCC2)CC1` (centres undefined), for which the inhibition was 0.07%.

Regarding `[2H]C(CCOS(N)(=O)=O)c1ccccc1` (centres undefined), the inhibition is -0.09%.

Consider `O=C(Cc1ccccc1)NCC1OCCc2ccccc21` (centres undefined), for which the inhibition was 0.87% (active).

With `Cc1cc(C)c2[nH]c(=O)c(C(c3nnnn3Cc3ccc4c(c3)OCO4)N3CCCC3)cc2c1` (centres undefined), the inhibition is 1.06% (active).

Take `CC(=O)Nc1ccc(/C(C)=N/NC(=O)CN(c2ccccc2Br)S(C)(=O)=O)cc1`: the inhibition is 0.36%.

Regarding `Cc1noc(C)c1S(=O)(=O)N(C)C[C@H]1Oc2c(NC(=O)Nc3ccc4c(c3)OCO4)cccc2C(=O)N([C@H](C)CO)C[C@@H]1C`, the inhibition is 0.73%.

Regarding `S=c1[nH]nc(-c2ccncc2)n1/N=C/c1ccccc1Cl`, the inhibition was 0.13%.

With `CC12CCC(C(=O)N(NC(=O)c3ccccc3O)C1=O)C2(C)C` (centres undefined), the inhibition was -0.08%.

As to `O=C(Cc1ccccc1Cl)N1CCN(c2ccccn2)CC1`, the inhibition was -0.02%.

Take `Cc1nn(C)cc1C(=O)Nc1ccccc1Br`: the inhibition was 6.48% (active).

Regarding `CCCSc1ccc([C@H]2N[C@@](Cc3ccccc3)(C(=O)OC)[C@H]3C(=O)N(C)C(=O)[C@@H]23)cc1`, the inhibition is 0.02%.

In the case of `CN(C)c1ccc(/C=N/NC(=O)c2ccc(Cn3cc(Br)cn3)o2)cc1`, the inhibition is -0.5%.

As to `CCOc1ccc(NC(=O)c2cccc3c2C(=O)N(CC2CCCO2)C3)cc1` (centres undefined), the inhibition is 0.06%.

Consider `Cc1ccc(S(=O)(=O)N2CC(C)N(S(C)(=O)=O)C2)cc1` (centres undefined), for which the inhibition is -0.07%.

Consider `O=C(CCN1C(=O)C2C3C=CC(C3)C2C1=O)Oc1ccc2ccccc2c1` (centres undefined), for which the inhibition is 0.01%.

For `CC1(C)Cc2c(cnn2-c2cccc(F)c2)C(NC(=O)c2cc[n+]([O-])cc2)C1` (centres undefined), the inhibition was 0.12%.

For `Cc1ccc(C(=O)Nc2ccccc2-c2ccccc2)cc1S(=O)(=O)Nc1ccccc1`, the inhibition was 0.01%.

For the compound `CC1(C(=O)NNC(=S)NCC2CCCO2)CC1(Cl)Cl` (centres undefined), the inhibition is -0.05%.

Take `Cc1ccc(C(=O)NCC(c2cccs2)N(C)C)cc1S(=O)(=O)N1CCOCC1` (centres undefined): the inhibition was 0.37%.

Turning to `COc1cc(Cl)c(C)cc1NC(=O)CSc1nnc(-c2cccnc2)n1Cc1ccco1`, the inhibition was 0.03%.

For the compound `c1cnc(Nc2nc(-c3ccc4ccccc4c3)cs2)nc1`, the inhibition is 0.79% (active).

With `CCN(CC(=O)Nc1c(F)cccc1F)C(=O)c1cnc(C)cn1`, the inhibition is -0.12%.

In the case of `CCOC(OCC)c1ccc(/C=C\c2nccc(N)n2)cc1`, the inhibition was -0.05%.

`CCN1CCN(c2ccc(S(=O)(=O)N3CCCCC3)cc2NC(=O)Cc2c(Cl)cccc2Cl)CC1`: the inhibition is -0.36%.

In the case of `CCOCCCn1c(NN)nc2ccccc2c1=O`, the inhibition was 0.04%.

As to `CN(c1ccccc1)c1ccc(/C=c2\s/c(=C(/C#N)C(=O)C(C)(C)C)n(Cc3ccco3)c2=O)cc1`, the inhibition is 7.32% (active).

Consider `O=C(Cc1ccc(Br)cc1)N1CCN(c2ccccn2)CC1`, for which the inhibition is 11.1% (active).

For the compound `Cc1ccc(-n2c(SCC(=O)Nc3ncc(Cl)cc3Cl)nc3ccccc32)cc1`, the inhibition is 0.75%.

Turning to `O=C(COc1ccc(/C=N/NC(=O)c2ccc(O)cc2)cc1)Nc1ccc([N+](=O)[O-])cc1`, the inhibition is -0.1%.

Regarding `O=C(COC(=O)COc1cc(Cl)c(Cl)cc1Cl)NC1CC1`, the inhibition was 0.12%.

For the compound `CSCCC(NC(=O)c1ccccc1)C(=O)N1CCCCCCC1` (centres undefined), the inhibition is 0.05%.

`O=C(/C=C/c1ccc([N+](=O)[O-])cc1)NCCSCc1ccco1`: the inhibition is 0.15%.

For `CC(/C=C/c1ccco1)=N/NC(=O)C1COc2ccccc2O1` (centres undefined), the inhibition is 0.12%.

Take `Cc1cc(/C=N/NC(=O)CC2(C)OCCO2)c(C)n1-c1ccc(Cl)c(Cl)c1`: the inhibition is 1.6% (active).

In the case of `CC(=O)N1c2ccc(S(=O)(=O)N3CCC(C(=O)N4CCN(c5ccccc5)CC4)CC3)cc2CC1C` (centres undefined), the inhibition was -0.03%.

For `CCc1ccc(OCC(=O)OCC(=O)c2c(N)n(C)c(=O)n(C)c2=O)cc1`, the inhibition was -0.05%.

Consider `CCNc1c(NS(=O)(=O)c2ccc(C3CCCCC3)cc2)c(=O)oc2ccccc12`, for which the inhibition was 1.37% (active).

As for `Cc1ccc2c(C)c(C(=O)N(C)Cc3ccncn3)oc2c1C`, the inhibition was 1.25%.

For the compound `COc1ccc(C(=O)NC(=S)Nc2ccc(N3CCCC3)cc2)cc1OC`, the inhibition is 6.65% (active).

For `Nc1nc(O)c(CC(=O)O)s1`, the inhibition is 0.36%.

Consider `CCCN(CC(=O)Nc1ccccc1C)C(=O)c1ccc2[nH]c3c(c2c1)CC(C)CC3` (centres undefined), for which the inhibition was 0.26%.

Consider `O=C(O)c1cc(Cl)c(Cl)cc1C(=O)Nc1cccc2ncccc12`, for which the inhibition was -0.06%.

As to `CCn1c(/C=C/c2ccc([N+](=O)[O-])o2)nc2ccccc2c1=O`, the inhibition was 1.26% (active).

As to `O=C(NCc1ccc2c(c1)OCO2)C(=O)NCC1OCCN1S(=O)(=O)c1ccc(F)cc1` (centres undefined), the inhibition is 0.25%.

With `NNC(=O)COc1ccc(C2SCCS2)cc1`, the inhibition was 0.52% (active).

Regarding `Cc1ccc(C(=O)COC(=O)CCN2C(=O)C3C4CCC(C4)C3C2=O)cc1C` (centres undefined), the inhibition is -0.13%.

In the case of `O=C(CCCCCn1c(=O)[nH]c2ccccc2c1=O)NCCc1c[nH]c2ccccc12`, the inhibition is 0.52% (active).

As to `O=c1oc2ccccc2c(NC2CCCCC2)c1NS(=O)(=O)c1ccc(Cl)cc1`, the inhibition is -0.01%.

`Cc1cccc(NC(=O)C2CCCN2S(=O)(=O)c2ccc(F)cc2)c1C` (centres undefined): the inhibition is -0.01%.

In the case of `C=CC[n+]1c(-c2ccc(C)cc2)csc1NNC(=O)Nc1ccccc1`, the inhibition is -0.18%.

As for `O=C(COc1ccccc1F)NNC(=O)c1cc(Br)ccc1Cl`, the inhibition is 0.03%.

On to `O=C(NC1CCCC1)C(=O)c1c[nH]c2ccccc12`, for which the inhibition was -0.55%.

Regarding `CCOC(=O)c1c(NC(=S)Nc2ccccc2)sc2c1CCN(C)C2`, the inhibition is -0.02%.

As for `Cc1ccc(C)c(NC(=O)C(OC(=O)c2ccc(C)s2)c2ccccc2)c1` (centres undefined), the inhibition is -0.08%.

Take `O=S(=O)(NCC1OCCc2ccccc21)c1ccccc1` (centres undefined): the inhibition is -0.08%.

As to `CCCn1c(O)c(CN2CCCC(C)C2)c(C)c(C#N)c1=O` (centres undefined), the inhibition was -0.15%.

For `CSCCC(NS(=O)(=O)c1ccc(C)cc1)C(=O)N1CCCC1` (centres undefined), the inhibition was 1.45% (active).

Take `CCCc1nc(-c2ccccc2O)n(-c2ccccc2)n1`: the inhibition is 0.2%.

Consider `Cc1cccc(N2CCN(C(=O)CCS(=O)(=O)c3ccc4c(c3)NC(=O)C(C)S4)CC2)c1C` (centres undefined), for which the inhibition is -0.07%.

On to `CC(/C=N/NC(=O)c1cc(-c2ccc3ccccc3c2)n[nH]1)=C\c1ccco1`, for which the inhibition was 0.5% (active).

Turning to `O=C1CC2(CCN(C(=O)COc3ccc(F)cc3)CC2)Oc2ccccc21`, the inhibition is -0.44%.

Regarding `O=C(CNC(=O)c1ccccc1)NCC(=O)OCc1ccc(Cl)cc1`, the inhibition was 0.03%.

Regarding `C[C@@H]1NC(=O)c2cc([N+](=O)[O-])cc(F)c2NCCC[C@@H](C(N)=O)NC(=O)[C@H](CC(N)=O)NC1=O`, the inhibition is -0.03%.

With `CCCCCC(=O)Nc1ccc(C(=O)N/N=C/c2ccc([N+](=O)[O-])cc2)cc1`, the inhibition is 9.14% (active).
